Screening data as filed in PubChem.
AMA1-RON2 inh: disrupts binding of P. falciparum AMA1 to RON2 | AlphaScreen AMA1-biotinylated RON2 peptide binding | Potency, µM (top dose mostly 58.2 µM), inactives show top-dose activity change, negative = inhibition, hits mostly inhibitors | hit rate 0.2% among 360,000 | AID 720542;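 further: potency means the concentration at half of the fitted maximal effect; 0% = vehicle wells and -100% = peptide control; nearly all actives have a fitted effect of over 45% in size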
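AMA1 (3D7) with his tag at 25 nM final met compounds first, then biotinylated RON2 peptide at 25 nM; detection used donor plus acceptor beads, 10 µg/mL apiece, read by AlphaScreen after 30 min at room temperature.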
SARS PLP yeast: inhibitors of SARS-CoV papain-like protease in yeast | Potency, µM (top dose mostly 32.9 µM), for the others: at the highest dose activity, positive = growth rescue, actives largely listed as activators | hit rate 0.19% among 330,000 | S. cerevisiae expressing SARS-CoV PLpro, growth rescue; calls by dose curve; further: potency means the concentration at half of the fitted maximal effect; 0% is about no effect; nearly all actives have a fitted effect of over 55% in size
CHX counter: counter-screen for Shiga toxin inhibitors: cycloheximide protein synthesis inhibition. cell reporter, cycloheximide protein synthesis inhibition counterscreen. max response, %. hit rate 12% among 300,000. AID 2314; in the data active means max response mostly above about 13%, no sharp cut-off; inactive means mostly below about 14%; further: read at 38.3 µM for the half of the compounds with a filed dose; 0% is about no effect
Shiga toxin inh: inhibitors of Shiga toxin in Vero cells. Vero cells, Shiga toxin protein synthesis inhibition reporter. inhibition, % at 38.7 µM. hit rate 9.2% among 290,000; in the data active means inhibition mostly above about 28%, no sharp cut-off; inactive means mostly below about 43%; further: 0% is about no effect
Pf growth 48h: inhibits P. falciparum growth in the first generation, 48 h. AID 504832. P. falciparum luciferase growth in erythrocytes, 48 h. hit rate 5.9% among 310,000. Potency, µM (series often up to 28.7 µM), inactives show top-dose activity change, negative = inhibition, actives largely listed as inhibitors; further: potency means the concentration at half of the fitted maximal effect; on the % scale 0 is the no-effect control and ±100 the full control effect
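Compounds are pin-transferred into medium, infected erythrocytes (2% hematocrit, 0.1% parasitemia final) are added, and plates sit one parasite generation at 37 C in 5% CO2. Detection reagent is then added and luminescence measured.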
Pf growth 96h: P. falciparum growth inhibition at 96 hours | P. falciparum luciferase reporter growth, 96 h | Potency, µM (highest dose often 28.7 µM), inactives show at the top dose activity change, negative = inhibition, actives largely listed as inhibitors | hit rate 6.9% among 320,000 | AID 504834; further: potency means the concentration at half of the fitted maximal effect; on the % scale 0 is the no-effect control and ±100 the full control effect
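Cell-based qHTS: luciferase-tagged P. falciparum in erythrocytes (2% hematocrit, 0.05% parasitemia final) incubated with compounds for 96 hours, 37 C, 5% CO2; luciferase detection reagent then added and luminescence measured.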
The depositor's hits bear a star; u = inconclusive; x = no result shown; + = active, no number; [ ] = dose if it differs, or a comment. Hits are enriched below; roughly 19% of the tested compounds scored in any of these assays. Unless noted, the call rests on the fitted dose curve; in most records, active means well fitted curve in the direction sought with a large enough effect; inconclusive means small, poorly fitted or top-dose-only effect, or another doubt; inactive means no such curve, though single readings can be large; an effect the other way counts as inactive or inconclusive.

SMILES	AMA1-RON2 inh	SARS PLP yeast	CHX counter	Shiga toxin inh	Pf growth 48h	Pf growth 96h
COc1ccc(/C=C/C(=O)NC2CCCCCCC2)cc1S(=O)(=O)N1CCOCC1	7%	-3%	37*	70*	u	5.9µM*
O=C(NNC(=S)NC1CCCCC1)c1ccccc1O	-55%	u	16*	62*	39%	2.3µM*
CCCn1nnnc1-c1ccc(Cl)cc1	-7%	22%	7	-13	-2%	-2%
COc1cccc(C(=O)NNC(=O)c2ccc(NS(=O)(=O)c3cccs3)cc2)c1OC	16%	-1%	x	x	2.9µM*	2.1µM*
O=[N+]([O-])c1ccc(-c2nc(-c3ccncc3)no2)cc1	1%	-1%	18*	37*	51%	35%
O=C(CCc1cccc(Cl)c1)N1CCCC(Nc2ccccc2)C1 (centres undefined)	-2%	-5%	-3	12	-7%	-29%
Cc1cc(C(=O)NCc2ccco2)on1	-4%	-3%	-1	-4	x	u
COc1cc(/C=N/NC(N)=O)ccc1OC(=O)c1ccc(C)cc1	x	0%	10	-1	1%	33%
O=C(COC(=O)C1(c2ccc(F)cc2)CCCC1)NCc1ccco1	5%	1%	12	6	9%	22%
O=C(N/N=C/c1ccc(Cl)cc1)c1n[nH]c2c1CCCC2	17%	2%	41*	83*	101%	57%
CC1(C(=O)Nc2ccc3c(c2)OCCO3)CN(S(C)(=O)=O)CC(=O)N1C1CCCCCC1 (centres undefined)	3%	x	x	x	x	x
COc1cc(CNCc2ccccc2Cl)ccc1OCC(=O)NC1CCCCC1	4%	-1%	-5	-18	7%	u
CN(c1ccccc1C(=O)Nc1cccc([N+](=O)[O-])c1)S(=O)(=O)c1ccccc1	2%	-8%	-4	-8	2%	-12%
CCCOc1ccc(-c2nnc(N)s2)cc1	-15%	-7%	40*	105*	-6%	x
CC(=O)/C(=N/Nc1cccc(C)c1)N1CCOCC1	22%	-3%	-3	-13	12%	x
CCOc1ccccc1NC1=C(Cl)C(=O)N(Cc2ccccc2)C1=O	-13%	-16%	-3	-19	10%	x
CN1C(=O)C2(c3ccccc31)c1c(oc3ccccc3c1=O)C(=O)N2CCCO (centres undefined)	-3%	0%	1	6	-3%	-14%
NS(=O)(=O)c1ccc(N=Nc2c(=O)[nH]n3c(=O)c4c([nH]c23)CCCC4)cc1	39%	0%	-3	7	u	2.3µM*
CC12CCC(C(=O)Nc3nc4ccc(Br)cc4s3)(OC1=O)C2(C)C (centres undefined)	-1%	-1%	33*	94*	22%	u
CCC(C)[C@H]1CNCCN1CCc1cccc(F)c1 (some centres undefined)	18%	0%	x	x	-2%	68%
COc1cccc(C2NC(=O)c3sc(=S)n(-c4ccccc4)c3N2)c1 (centres undefined)	-4%	-1%	-3	-18	-18%	x
COc1ccc(S(=O)(=O)N2CCCC(N(C)CCc3ccccc3)C2)cc1OC (centres undefined)	-13%	-1%	-2	-1	u	9%
COc1ccc(CCN(C)CC(O)COC(c2ccc(F)cc2)c2ccc(F)cc2)cc1OC (centres undefined)	-8%	1%	-3	-10	13µM*	10µM*
COc1ccc(CN(C(=O)c2ccc3c(c2)OCCO3)C(C(=O)NC2CCCCC2)c2ccc3ncccc3c2)cc1 (centres undefined)	-3%	1%	-4	2	u	9.3µM*
CC(C)C(=O)N1CCN(S(=O)(=O)c2ccc3ccccc3c2)CC1	-22%	1%	-2	-13	2%	46%
SMILES	AMA1-RON2 inh	SARS PLP yeast	CHX counter	Shiga toxin inh	Pf growth 48h	Pf growth 96h
CCn1ncc(Br)c1C(=O)Nc1cc([N+](=O)[O-])ccc1C	9%	-11%	-2	-5	11%	33%
COc1ccc(CNC(=O)c2cccc(S(=O)(=O)N3CCN(c4ccc(F)cc4)CC3)c2)cc1	-28%	5%	x	x	u	u
COc1ccc(NC(=O)CCNC(=O)c2ccco2)cc1S(=O)(=O)N(C)C	13%	0%	-4	-4	5%	-13%
Cc1cc(C)cc(-n2c(N)c(C(=O)Nc3c(C)n(C)n(-c4ccccc4)c3=O)c3nc4ccccc4nc32)c1	-7%	-22%	4	-4	12%	2.9µM*
COc1ccc(-c2[nH]ncc2CN(C)Cc2nonc2C)c(OC)c1	16%	-1%	1	-7	9%	10µM*
CCn1nc(C)c(CN2CCC(C(=O)Nc3cccc(-c4cccc(Cl)c4)c3)CC2)c1C	0%	1%	-6	-14	u	-12%
CCOc1ccc(NC(=O)C(c2ccccn2)N(C(=O)CCl)c2ccc(OCC)cc2)cc1 (centres undefined)	4%	14%	49*	+	-82%	5%
CC(C)Cn1c(CN2CCN(C)C(CCO)C2)nc2ccccc21 (centres undefined)	55%	-6%	2	-5	-2%	9.3µM*
CC(C)(C)OC(=O)N1CCC(NC(=O)c2[nH]cnc2C(=O)Nc2cccc(Cl)c2)CC1	45%	-1%	x	x	u	u
COc1ccc2nc3oc(C(=O)NC4CCN(Cc5ccccc5)CC4)cc3cc2c1	-11%	5%	17	31*	u	46%
CCOc1ccccc1NC(=O)C(OC(=O)c1ccccc1)c1ccccc1 (centres undefined)	-2%	2%	-4	10	-17%	u
CCCC(=O)Nc1ccc(NC(=S)NC(=O)c2ccccc2[N+](=O)[O-])cc1	39%	-5%	-1	-18	3%	u
CC(=O)/C=C\c1cn(-c2ncc(C(F)(F)F)cc2Cl)c2ccccc12	-8%	-7%	-3	11	u	10µM*
O=C(NCc1ccccc1)c1ncn(Cc2ccccc2)c1C(=O)NCc1ccccc1	-4%	1%	x	x	u	u
CN(C)S(=O)(=O)c1ccc(Cl)c(NC(=O)COC(=O)/C=C/c2ccco2)c1	-9%	-2%	-1	17	42%	14%
CCOc1ccc(C(C(=O)NC2CCCCC2)N(C(=O)Cc2cccs2)c2ccc(-n3cnnn3)c(OC)c2)cc1 (centres undefined)	-8%[11.6 µM]	u	-4	-13	10µM*	7.4µM*
COc1ccc(N(CC(=O)Nc2ccc(F)c(Cl)c2)S(=O)(=O)c2c(C)noc2C)cc1	5%	-14%	-1	4	u	u
CC(=O)N/C(=C\c1ccccc1)C(=O)OCc1ccc(C)cc1	8%	-9%	2	10	6%	22%
CC1(C)CC2(CC(c3ccccc3)Oc3cc(O)ccc32)NC(=S)N1 (centres undefined)	22%	-2%	-4	-9	-22%	0%
CN1CCN(/N=C/c2ccc(N(C)c3ccccc3)cc2)CC1	-21%	-2%	34*	59*	0%	26%
COc1cccc(C(=O)NNC(=S)NC2CCCCC2)c1	20%	3%	42*	47*	184%	u
COC(=O)C1=C(c2ccc3ccccc3c2)C[C@@H]2CC[C@H]1N2C(=O)N1CCCCC1	-2%	-13%	x	x	u	u
COc1cc(C(=O)NCC2CCCN2S(=O)(=O)c2cccs2)cc(OC)c1OC (centres undefined)	1%	-2%	x	x	12µM*	u
CCOC(=O)N(C)c1c(CC)nc2c(OCc3ccccc3)cccn12	-2%	x	x	x	x	x
Cc1noc(C(=O)Nc2ccc(Cl)cc2)c1Cl	x	5%	-3	-3	22%	68%
CC(C)C[C@H]1CN([C@@H](CC(C)C)CN2CCC[C@@H]2CN2C(=S)NC[C@@H]2Cc2ccc(O)cc2)C(=S)N1CC1CCCCC1	-11%	x	x	x	x	x
CCOC(=O)C1(Cc2cccc(Cl)c2)CCCN(C(=O)c2ccnn2C)C1 (centres undefined)	-6%	-1%	50*	41*	-1%	-26%
COc1ccc(CCNC(=S)NC2CCN(Cc3ccccc3)CC2)cc1	-3%	-1%	3	10	u	u
